High-throughput results deposited in PubChem by National Center for Advancing Translational Sciences (NCATS).
Luc counter = blocks Kinase-Glo luciferase, a counter-screen artifact | Q27757 | Kinase-Glo luciferase, ATP luminescence, 8 min | Potency, µM (series often up to 38.3 µM), without a hit: at the top dose activity change, negative = inhibition, most hits filed as inhibitors | 200,000 compounds, 0.28% hits | AID 1379; further: on the % scale 0 is the no-effect control and ±100 the full control effect; nearly all actives have a fitted effect of over 60% in size
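Substrate mix (final 50 mM imidazole pH 7.2, 50 mM KCl, 7 mM MgCl2, 10 uM ATP, 0.01% Tween 20, 0.05% BSA) plus pin-tool compound, then Kinase-Glo detection mix; 8 min ambient, luminescence read.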
SMN2 splice enh = SMN2 splice variant enhancement | HEK293 SMN2-luciferase splicing reporter, luminescence, 30-36 h | Potency, µM (highest dose often 46.1 µM), inactives show at the top dose activity change, positive = activation, most hits filed as activators | 210,000 compounds, 2.8% hits | AID 1458; further: % of control where 0% means no effect; nearly all actives have a fitted effect of over 55% in size
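HEK293 cells carry an SMN2 […]–luciferase reporter in which exon 7 inclusion puts luciferase in frame. Cells were plated 10-12 h before compound addition, then incubated 30-36 h at 37C. ONE-Glo luminescence was read; sodium butyrate at 4.5 mM final served as control.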
Rab9 prom act = activators of Rab9 promoter; Huh7 Rab9 promoter-luciferase reporter, luminescence, 24 h; 320,000 compounds, 2.8% hits; Potency, µM (series often up to 9.22 µM), without a hit: at the highest dose activation, negative = inhibition, hits mostly activators; AID 485297; further: % of control where 0% means no effect; nearly all actives have a fitted effect of over 60% in size
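Cell-based reporter: Huh7 stable for Rab9 promoter-driven luciferase, plated in reduced-serum medium with 10% FBS at 1500 cells/well, compound-treated 24 h at 37 °C, luminescence read after 10 min reagent.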
NPC1 promoter act = activates the NPC1 promoter; Huh7 NPC1 promoter luciferase reporter, 24 h; Potency, µM (titrated, usually from 9.22 µM), without a hit: at the highest dose activation, actives largely listed as activators; 320,000 compounds, 2.4% hits; AID 485313; further: % of control where 0% means no effect; nearly all actives have a fitted effect of over 60% in size
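Luciferase expression driven by the NPC1 promoter was measured in stably transfected Huh7 cells after a 24 h compound incubation, using a luciferase reagent and a luminescence read.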
FLuc counter = inhibits or activates purified firefly luciferase, miR-21 counter-screen; P08659; purified FLuc, Km substrates, luminescence inhibition; Potency, µM (top dose mostly 57.5 µM), inactives show at the highest dose activity change, negative = inhibition, most hits filed as inhibitors; 360,000 compounds, 6.9% hits;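 further: plate controls were vehicle for no effect and reference inhibitor for full effect; nearly all actives have a fitted effect of over 55% in size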
Target sequence (P08659 whole entry, looked up): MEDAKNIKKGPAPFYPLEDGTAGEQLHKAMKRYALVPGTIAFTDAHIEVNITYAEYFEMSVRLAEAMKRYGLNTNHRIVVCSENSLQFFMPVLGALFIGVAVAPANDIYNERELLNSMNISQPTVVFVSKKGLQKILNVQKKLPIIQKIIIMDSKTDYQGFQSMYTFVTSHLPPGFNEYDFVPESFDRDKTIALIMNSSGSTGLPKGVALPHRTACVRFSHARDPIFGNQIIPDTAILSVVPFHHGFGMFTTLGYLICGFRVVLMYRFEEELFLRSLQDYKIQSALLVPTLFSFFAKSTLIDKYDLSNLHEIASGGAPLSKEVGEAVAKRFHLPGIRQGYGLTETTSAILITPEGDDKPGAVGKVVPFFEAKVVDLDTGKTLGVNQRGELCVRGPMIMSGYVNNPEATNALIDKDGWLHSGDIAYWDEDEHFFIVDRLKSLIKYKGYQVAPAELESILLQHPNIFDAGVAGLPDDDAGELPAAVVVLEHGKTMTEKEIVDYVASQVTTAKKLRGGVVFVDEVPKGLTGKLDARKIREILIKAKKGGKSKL
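Purified P. pyralis luciferase, 10 nM final, with Km-level 10 uM D-luciferin and 10 uM ATP in 50 mM Tris acetate pH 7.5, 10 mM Mg acetate, 0.01% Tween-20, 0.05% BSA; 6-point qHTS titration about 60 µM downward; luminescence read.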
ELG1 genotoxic = genotoxicity induction in ELG1-luciferase HEK293T cells; HEK293T ELG1-luciferase reporter, luminescence, 16 h; Potency, µM (top dose mostly 46 µM), for the others: top-dose activity change, positive = activation, most hits filed as activators; 330,000 compounds, 1.3% hits; further: % of control where 0% means no effect; nearly all actives have a fitted effect of over 60% in size
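HEK293T cells expressing luciferase-tagged ELG1 were exposed to compound or DMSO vehicle for 16 hr at 37 °C and 5% CO2. Luciferase activity was then measured with ONE-Glo after 30 min at room temperature.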
Numbers without * were called inactive; u = inconclusive; x = no result given; [ ] = remark or other dose. Most compounds without a hit are left out; they make up all but 7.4% or so of the library. The call rests on the fitted dose curve; in most records, active means well fitted curve in the direction sought with a large enough effect; inconclusive means small, poorly fitted or top-dose-only effect, or another doubt; inactive means no such curve, though single readings can be large; an effect the other way counts as inactive or inconclusive. Potency means the concentration at half of the fitted maximal effect.

SMILES | Luc counter | SMN2 splice enh | Rab9 prom act | NPC1 promoter act | FLuc counter | ELG1 genotoxic
CC(Oc1ccc2ccc(=O)oc2c1)C(=O)NC1CC(C)(C)NC(C)(C)C1 (stereo not drawn) | x | x | -2.6% | -2.4% | 1.5% | -0.6%[9.26 µM]
O=C(COc1ccc(Br)cc1Cl)c1ccc[nH]1 | -1.1% | u | 3.98µM* | u | 19µM* | 12.0%
Cc1ccc(CSc2nc3ccncc3n2Cc2nc(-c3ccc(Cl)cc3)oc2C)cc1 | x | -0.5% | x | x | u | x
Cc1ccc(-c2cn3cccc(C)c3n2)cc1 | u | x | 1.41µM* | 3.98µM* | 1.07µM* | u
COc1ccccc1NC(=O)Nc1ccc(N2CCOCC2)cc1 | -17.9% | 112.1% | u | u | 16.9µM* | u
CCOc1ccc2nc(SC3CC(=O)N(c4ccc(C)cc4)C3=O)sc2c1 (stereo not drawn) | -6.5% | -91.6% | -4.8% | 1.9% | 4.4% | -1.1%
C/C(CC(=O)Nc1ccc([N+](=O)[O-])cc1)=N\NC(=O)c1ccccc1O | x | x | -2.1% | 2.5% | 12µM* | -0.9%
O=C(NNC(=S)NC1CCCCC1)c1ccc(Cl)s1 | -0.8% | 12.6µM* | u | 27.5% | u | -2.2%
O=C(Nc1ccccn1)c1ccc(C(=O)c2ccccc2)cc1 | x | x | 2.51µM* | 3.55µM* | 4.26µM* | 4.61µM*
Cc1cccc(Nc2ncnc3nc[nH]c23)c1 | -4.0% | u | u | 29.2% | u | u
O=C1/C(=C\c2cccs2)N=C(c2cccs2)N1Nc1ccccc1 | -6.5% | -5.6% | -18.3% | -2.6% | 21.3µM* | -5.2%
C(=C\c1ccco1)/c1nc2ccccc2[nH]1 | 12.6µM* | x | 0.631µM* | 3.55µM* | 1.9µM* | u
COc1cc(-c2ccno2)ccc1S(=O)(=O)N1CCN(c2cc(C)ccc2C)CC1 | x | x | x | x | -1.1% | x
Cc1ccc(S(=O)(=O)NCC(=O)NCC(=O)N(C)Cc2ccc3ccccc3c2)cc1C | x | x | 1.7% | 0.5% | -0.1% | -31.5%
CCOc1ccc2ccccc2c1/C=N/NC(=O)CNC(=O)c1ccccc1O | x | x | -0.6% | 0.5% | -2.8% | -8.4%
Nc1ccc(Nc2nc(-c3cccs3)cs2)cc1 | -1.5% | x | -3.9% | -3.0% | -0.7% | -3.5%
CCn1c(C)cc(C(=O)CSc2nnnn2C2CCCC2)c1C | x | x | 0.708µM* | 0.708µM* | 1.9µM* | u
COc1ccccc1NC(=O)NCC(=O)Nc1ccc(F)c(F)c1 | -2.7% | x | 0.7% | 0.1% | -2.5% | 10.0%
O=C(Nc1ccc2c(c1)OCCO2)C(=S)NCc1ccccc1 | -1.5% | u | 24.8% | 16.8% | 6.01µM* | 10.4%
Cn1cnnc1SCC(=O)Nc1ccc2nc(SCc3cccc4ccccc34)sc2c1 | -4.8% | -20.9% | 0.4% | 0.5% | -4.3% | -8.8%
COc1ccc2nc(NC(=O)C3COc4ccccc4O3)sc2c1 (stereo not drawn) | 1.3% | 12.6µM* | 3.16µM* | 1.58µM* | 3.01µM* | u
Cc1nc2cc(-c3cccc(F)c3)nn2c(C)c1CCC(=O)N1CCN(c2ccccn2)CC1 | x | x | -3.1% | 1.3% | -8.7% | -3.6%
Cc1ccc(NC(=O)c2sc3nc4n(c(=O)c3c2C)CCCCC4)c(Br)c1 | x | x | x | x | 2.8% | x
COc1cccc(-c2cn3ncsc3n2)c1 | x | 0.1% | x | x | 15.1µM* | x
c1ccc(Nc2nc(-c3cccs3)cs2)nc1 | -13.9% | 3.16µM* | u | u | 0.757µM* | u
O=C(Nc1ccc(Cl)cc1)NC1CCCCC1 | -1.8% | 11.2µM* | 2.51µM* | 1.12µM* | u | 20.2%
CCCN1Cc2cccc(C(=O)Nc3ccc(CN4CCCC4)cc3)c2C1=O | -0.8% | -2.2% | -16.8% | 0.4% | 16.9µM* | 1.3%
COC(=O)c1ccccc1NC(=O)c1ccc2c(c1)CC(C)O2 (stereo not drawn) | x | x | 2.24µM* | 27.8% | 16.9µM* | 4.8%
CC(=O)c1cccc(NC(=O)C(=O)Nc2cccc3ccccc23)c1 | -4.0% | x | 2.51µM* | u | u | 15.7%
Cc1cccc(NC(=O)Cn2cc(S(=O)(=O)c3ccc(F)cc3)c(=O)c3cc4c(cc32)OCO4)c1 | x | -10.1% | x | x | -5.4% | x
